We go through 23 compounds from PubChem BioAssay (EPA / NIEHS).

Results filed as inconclusive are left out. Calls of active or inactive are those of the source. How the source made its calls: active means hit-call score of the fitted dose curve at least 0.9, where 1 is the maximum; inactive means score below 0.9.

Read-out in the test: Cytochrome P450 2C9 (Homo sapiens) (UniProt P11712)
Kind of test: CLD_CYP2C9_48hr: CellzDirect (CLD) Gene Expression Assay for xenobiotic metabolism (CYP2C9) at 48 hours (AID 2283701). The method, then: CLD_48hr is a cell-based, multiplexed-readout assay that uses hepatocyte, a human liver primary cell, with measurements taken at 48 hours after chemical dosing in a 96-well plate.CLD_CYP2C9_48hr is one of 16 assay component(s) measured or calculated from the CLD_48hr assay. It is designed to make measurements of mRNA induction, a form of inducible reporter, as detected with chemiluminescence signals by Quantitative Nuclease Protection Assay (qNPA) technology.Data from the assay component CLD_CYP2C9_48hr was analyzed at the endpoint, CLD_CYP2C9_48hr, in the positive analysis fitting direction relative to DMSO as the negative control and baseline of activity. Using a type of inducible reporter, gain-of-signal activity can be used to understand changes in the reporter gene as they relate to the gene CYP2C9. Furthermore, this assay endpoint can be referred to as a primary readout. To generalize the intended target to other relatable targets, this assay endpoint is annotated to the cyp intended target family, where subfamily is xenobiotic metabolism.
Human hepatocyte cultures were treated daily for two consecutive days with fresh dosing solutions containing appropriate concentrations of the 320 ToxCast chemicals (chemical identities were blinded to CellzDirect and other ToxCast collaborators), vehicle control (0.2% DMSO), and positive control inducers as summarized in Table 1. Due to the large number of treatment groups and chemicals examined, the ToxCast chemicals were divided into two groups (spanning two independent cultures of hepatocytes from separate donor preparations (Hu778: ToxCast plates 1 and 2; Hu776: ToxCast plates 3 and 4). Each preparation of human hepatocyte cultures was treated with respective vehicle control, medium only control, set of six positive controls/reference chemicals for the five hepatic receptor pathways, and a subset of eight of the ToxCast chemicals (indoxacarb, pyrithiobac-sodium, norflurazon, cyhalofop-butyl, methomyl, thiram, acetochlor, and propiconazole). These replicate data, coupled with internal replicates designed within the blinded ToxCast chemical library, provided additional data to evaluate interindividual differences between hepatocyte preparations and their potential impact on chemical profiles.Cell morphology and integrity were evaluated using phase-contrast microscopy as an indicator of hepatocyte cell health (Tyson & Green, 1987). Cultures for each treatment group (i.e., media, vehicle [0.2% DMSO], positive control inducers [multiple concentrations], and the ToxCast chemicals [multiple concentrations]) were observed and cell morphology was assessed relative to vehicle control cultures at each harvest time point (0, 6, 24, or 48 h). […] Images were evaluated at the conclusion of the study to assess changes in cell integrity and account for the effects of chemical exposure on uncharacteristic changes in concentration-dependent gene expression profiles. The results from these determinations of apparent cytotoxicity were annotated (yes/no) alongside the corresponding qNPA data for reference.At the conclusion of each treatment period, hepatocyte cultures (96-well) were washed with 1 volume of HBSS, lysed by addition of 25 ul ArrayPlate lysis buffer (HTG, Tucson, AZ), and 70 ul/well of Denaturation Oil, denatured by incubation at 95C for 10 min, and frozen at approximately -70C until analysis by nuclease protection assay (qNPA) (Roberts et al., 2007). For qNPA analysis, cell lysates were thawed at 50C for approximately 30 min, qNPA probes were added, and samples were incubated at 95C for 10 min to begin the detection process by denaturing the target RNA, dissociating the duplexes and secondary structure hybridization. At the conclusion of the hybridization period, S1 nuclease reagent was added to each sample to digest all nonprotected nucleotides at 50C for 60-90 min. […]
On to `CCNc1nc(Cl)nc(NC(C)C)n1`, for which the result was inactive. For `COc1nc(C)nc(NC(=O)NS(=O)(=O)c2ccccc2Cl)n1` the value was “inactive”; for `CO/C=C(/C(=O)OC)c1ccccc1Oc1cc(Oc2ccccc2C#N)ncn1`, “inactive”; for `C=CCC1=C(C)[C@@H](OC(=O)[C@@H]2[C@@H](C=C(C)C)C2(C)C)CC1=O`, “inactive”. For the compound `CC(Oc1ccc(Cl)cc1Cl)C(=O)O` (stereo not drawn), the outcome was inactive. Take `CC(C)(C)c1ccc(CSc2cnn(C(C)(C)C)c(=O)c2Cl)cc1`: the outcome was inactive. Regarding `O=C(O)COc1nc(Cl)c(Cl)cc1Cl`, the compound was classed as inactive. Under `COP(=S)(OC)Oc1nc(Cl)c(Cl)cc1Cl` stands “inactive”; under `COP(N)(=O)SC` (stereo not drawn), “inactive”. `O=C(O)c1nc(Cl)ccc1Cl`: the compound was called inactive. On to `Cc1cc(Cl)ccc1OCC(=O)O`, for which the compound was classed as inactive.

Take `COc1nc(NC(C)C)nc(NC(C)C)n1`: the result was inactive.

With `C#CCOS(=O)OC1CCCCC1Oc1ccc(C(C)(C)C)cc1` (stereo not drawn), the compound was called inactive.

Consider `CCCCOC(=O)c1ccccc1C(=O)OCCCC`, for which the result was inactive. With `COC(=O)c1ccccc1C(=O)OC`, the result was inactive. For `CCOC(=O)C(Cl)Cc1cc(-n2nc(C)n(C(F)F)c2=O)c(F)cc1Cl` (stereo not drawn) the value was “inactive”.

Regarding `Fc1ccc(Oc2ccnc3cc(Cl)cc(Cl)c23)cc1`, the compound was called inactive. Under `COc1cnc(OC)n2nc(NS(=O)(=O)c3c(OCC(F)F)cccc3C(F)(F)F)nc12` stands “inactive”; under `COC(=O)C(C)Oc1ccc(Oc2ccc(Cl)cc2Cl)cc1` (stereo not drawn), “inactive”; under `CCON=C(CC)C1=C(O)CC(c2c(C)cc(C)cc2C)CC1=O` (stereo not drawn), “inactive”.

As to `COc1ccc(C(c2ccc(OC)cc2)C(Cl)(Cl)Cl)cc1`, the compound was called inactive. Under `CC(C)Oc1cc(-n2nc(C(C)(C)C)oc2=O)c(Cl)cc1Cl` stands “inactive”. Take `COc1nc(C)nc(NC(=O)NS(=O)(=O)c2ccccc2CCC(F)(F)F)n1`: the compound was classed as inactive.
